An excerpt weighted towards active compounds, which were near 19% of everything screened.
Lassa entry inh – blocks Lassa virus binding to or entry into cells; Potency, µM (highest dose often 37.9 µM), without a hit: at the highest dose activity change, negative = inhibition, usual class: inhibitors; Lassa virus pseudotype entry inhibition, cell reporter; 1.2% of 300,000 active; calls by dose curve; tested in HEK293 cells; further: potency means the concentration at half of the fitted maximal effect; on the % scale 0 is the no-effect control and ±100 the full control effect; nearly all actives have a fitted effect of over 50% in size
CHX counter – counter-screen hit for Shiga toxin inhibitors, cycloheximide | cell reporter, cycloheximide protein synthesis inhibition counterscreen | max response, % | 12% of 300,000 active | AID 2314; in the data active means max response mostly above about 13%, no sharp cut-off; inactive means mostly below about 14%; further: read at 38.3 µM for the half of the compounds with a filed dose; 0% is about no effect
Shiga toxin inh – inhibitors of Shiga toxin in Vero cells; inhibition, % at 38.7 µM; 9.2% of 290,000 active; Vero cells, Shiga toxin protein synthesis inhibition reporter; AID 2315; in the data active means inhibition mostly above about 28%, no sharp cut-off; inactive means mostly below about 43%; further: 0% is about no effect
Pf growth 96h – P. falciparum growth inhibition at 96 hours; P. falciparum luciferase reporter growth, 96 h; Potency, µM (top dose mostly 28.7 µM), without a hit: at the highest dose activity change, negative = inhibition, usual class: inhibitors; 6.9% of 320,000 active; AID 504834; further: potency means the concentration at half of the fitted maximal effect; on the % scale 0 is the no-effect control and ±100 the full control effect
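Two-generation exposure (96 h) targets delayed-death phenotype. Reporter parasites carrying integrated firefly luciferase, in red cells at 2% hematocrit and 0.05% parasitemia final, kept at 37 C, 5% CO2; luminescence loss indicates inhibition.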
MARV entry inh – inhibitors of Marburg virus binding or cell entry; Marburg virus pseudotyped entry inhibition, cell reporter; Potency, µM (series often up to 37.8 µM), for the others: at the top dose activity change, negative = inhibition, usual class: inhibitors; 1.8% of 300,000 active; calls by dose curve; tested in HEK293 cells; further: potency means the concentration at half of the fitted maximal effect; on the % scale 0 is the no-effect control and ±100 the full control effect
Pf growth 48h – P. falciparum growth inhibition at 48 hours (one generation); Potency, µM (doses to about 28.7 µM), for the others: at the top dose activity change, negative = inhibition, most hits filed as inhibitors; 5.9% of 310,000 active; P. falciparum luciferase growth in erythrocytes, 48 h; further: potency means the concentration at half of the fitted maximal effect; on the % scale 0 is the no-effect control and ±100 the full control effect
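Luminescence readout; reporter = integrated firefly luciferase in P. falciparum. RBC culture at 2% hematocrit, 0.1% parasitemia final, 37 C/5% CO2; decreased signal taken as growth inhibition.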
Starred values were filed as active, the others as inactive; [ ] = another dose, or the depositor's remark. Unless noted, the call rests on the fitted dose curve; in most records, active means well fitted inhibition curve with a large enough effect; inconclusive means small, poorly fitted or top-dose-only effect, or another doubt; inactive means no such curve, though single readings can be large or run the other way.

What do the screens show for `Clc1ccc(-n2c(SC/C=C/c3ccccc3)nnc2-c2cccnc2)cc1`?
Lassa entry inh: -7.8%; CHX counter: -3.8; Shiga toxin inh: -11.8; MARV entry inh: inconclusive; Pf growth 48h: 11.7µM*

How did CC(=O)N1CCN(c2ccc(NC(=O)/C=C/c3ccccc3)cc2)CC1 do in these assays?
Lassa entry inh: inconclusive; CHX counter: -1.1; Shiga toxin inh: 49.4; Pf growth 96h: -0.8%; MARV entry inh: 2.1%[46.1 µM]; Pf growth 48h: inconclusive

Results for Cc1cccc(Nc2nc(-c3ccccc3)c(C(=O)Nc3cccnc3)s2)c1 ?
Lassa entry inh: inconclusive; CHX counter: 33.4*; Shiga toxin inh: 48.0*; Pf growth 96h: inconclusive; MARV entry inh: inconclusive; Pf growth 48h: -17.8%

How did COc1cccc(C(=O)NC(=S)Nc2ccc(N(C)C)cc2)c1 do in these assays?
Lassa entry inh: -13.2%; CHX counter: 33.6*; Shiga toxin inh: 101.7*; Pf growth 96h: -18.5%; MARV entry inh: inconclusive; Pf growth 48h: 142.8%

Results for Cc1csc(NC(=O)CSc2nccn2C)n1 ?
Lassa entry inh: inconclusive; CHX counter: 28.6*; Shiga toxin inh: 30.2; Pf growth 96h: -2.8%; MARV entry inh: inconclusive; Pf growth 48h: 77.0%

How did Cc1ccc(NC(=O)c2ccco2)c(NC(=O)c2cccs2)c1 do in these assays?
Lassa entry inh: 2.3%; CHX counter: 8.6; Shiga toxin inh: -4.8; MARV entry inh: 5.5%; Pf growth 48h: 4.5%

Results for CC(CC(=O)NCc1ccc(Cl)cc1Cl)CC1=NS(=O)(=O)c2ccccc2N1 (stereo not given) ?
Lassa entry inh: -27.5%[46.1 µM]

Results for COC(=O)c1ccc(NC(=O)c2ccc3c(c2)NC(=O)C2CCCN32)cc1 (stereo not given) ?
Pf growth 96h: 7.38µM*; Pf growth 48h: 8.28µM*

What do the screens show for `O=C(Nc1nccs1)c1cc(Cl)nc2ccccc12`?
Lassa entry inh: -16.9%; CHX counter: -1.2; Shiga toxin inh: -2.3; Pf growth 96h: 20.6%; MARV entry inh: inconclusive; Pf growth 48h: 37.9%

How did Cc1cc(C)n(-c2ccc(C(=O)Nc3cccc([N+](=O)[O-])c3)cc2)n1 do in these assays?
Lassa entry inh: 4.0%; CHX counter: 10.5; Shiga toxin inh: 25.6; Pf growth 96h: -26.4%; MARV entry inh: inconclusive; Pf growth 48h: -17.3%

What do the screens show for `COc1ccc(-c2oc(=O)c3cc(OC)c(OC)cc3c2C(F)(F)F)cc1`?
Pf growth 96h: inconclusive; Pf growth 48h: 7.9%

What do the screens show for `Cc1ccccc1NC(=O)C(=O)NCc1ccccn1`?
Lassa entry inh: 3.2%; CHX counter: 27.1*; Shiga toxin inh: 11.5; Pf growth 96h: 44.9%; MARV entry inh: 20.3%; Pf growth 48h: 34.9%

What do the screens show for `CCOCCCNC(=O)C(c1ccc(C)cc1)N(Cc1ccc2c(c1)OCO2)C(=O)c1ccccn1` (stereo not given)?
Lassa entry inh: inconclusive; CHX counter: -5.0; Shiga toxin inh: -9.6; Pf growth 96h: -8.1%; MARV entry inh: inconclusive; Pf growth 48h: 4.9%

How did COc1ccccc1N1CCN(C(=O)c2cc(-c3ccc4c(c3)OCO4)on2)CC1 do in these assays?
Lassa entry inh: 8.3%; CHX counter: 10.5; Shiga toxin inh: 7.0; Pf growth 96h: inconclusive; MARV entry inh: -13.1%; Pf growth 48h: -7.1%

How did Nc1nc(CSc2nnnn2-c2ccccc2)nc(N2CCCc3ccccc32)n1 do in these assays?
Lassa entry inh: inconclusive; CHX counter: -2.0; Shiga toxin inh: 5.5; MARV entry inh: inconclusive; Pf growth 48h: 10.4µM*

Results for CNC(=O)C[C@H](C(=O)O)c1ccc(OC(C)C)cc1 ?
MARV entry inh: -6.9%

Results for COC(=O)C1(CCSC)NC(c2ccccc2OC)C2C(=O)N(C)C(=O)C21 (stereo not given) ?
Lassa entry inh: 26.6%; CHX counter: -8.1; Shiga toxin inh: -19.2; Pf growth 96h: -2.1%; MARV entry inh: 10.6%[46.1 µM]; Pf growth 48h: 5.0%

Results for CCCn1c(=O)[nH]c(=O)c2c(C(=O)OCC)cc(-c3cccs3)nc21 ?
Lassa entry inh: inconclusive; CHX counter: 31.4*; Shiga toxin inh: 44.0*; Pf growth 96h: inconclusive; MARV entry inh: -11.6%; Pf growth 48h: inconclusive

What do the screens show for `O=C(c1ccccc1)N1CCN(S(=O)(=O)N2CCCCC2)CC1`?
Lassa entry inh: -22.7%; CHX counter: -2.1; Shiga toxin inh: 3.3; Pf growth 96h: 39.9%; MARV entry inh: 2.2%; Pf growth 48h: 13.3%

How did O=C(Nc1cccc(C(F)(F)F)c1)c1ccc(-n2cncn2)nc1 do in these assays?
Lassa entry inh: -1.0%[46.1 µM]; CHX counter: 12.3; Shiga toxin inh: 22.7; Pf growth 96h: inconclusive; MARV entry inh: -9.7%[46.1 µM]; Pf growth 48h: inconclusive

Results for Cc1cccc2nc(Cn3c(=O)n(CCC(=O)NCc4ccco4)c(=O)c4sccc43)cc(=O)n12 ?
Lassa entry inh: 4.5%; CHX counter: -1.2; Shiga toxin inh: -3.2; Pf growth 96h: 53.9%; MARV entry inh: -9.0%; Pf growth 48h: -6.2%

Results for Cc1cccc(OCCn2c(NC(=O)c3ccco3)nc3ccccc32)c1 ?
Lassa entry inh: -26.8%; CHX counter: 26.3*; Shiga toxin inh: 89.2*; Pf growth 96h: 31.6%; MARV entry inh: inconclusive; Pf growth 48h: inconclusive

How did Cc1ccc(C23CC4CC(CC(C(=O)OCC(=O)N(C)C)(C4)C2)C3)cc1 do in these assays?
CHX counter: -2.1; Shiga toxin inh: -5.4; Pf growth 96h: 5.2%; Pf growth 48h: -10.0%

Results for CCN1C(=O)CC(N2CCC(C(=O)N3CCCCCC3)CC2)C1=O (stereo not given) ?
CHX counter: 2.7; Shiga toxin inh: 9.9; Pf growth 96h: 58.4%; Pf growth 48h: 14.1%

How did Cc1ccc(Cn2nc(C)cc2C(=O)Nc2ccccc2Cl)cc1 do in these assays?
Lassa entry inh: inconclusive; CHX counter: 59.2*; Shiga toxin inh: 147.3*; Pf growth 96h: 41.8%; MARV entry inh: inconclusive; Pf growth 48h: 1.9%[0.00184 µM]

What do the screens show for `Cc1ccc(S(=O)(=O)N(C)C)cc1-n1c(SCC(=O)Nc2ccccc2)nc2ccccc2c1=O`?
Lassa entry inh: inconclusive; CHX counter: -2.6; Shiga toxin inh: -4.8; Pf growth 96h: inconclusive; MARV entry inh: inconclusive; Pf growth 48h: inconclusive

Results for O=C(O)c1ccc(N/N=C/C=C/c2ccccc2)cc1 ?
CHX counter: 42.0*; Shiga toxin inh: 54.9*; Pf growth 96h: 130.7%; Pf growth 48h: 209.8%

How did N#CC(c1ccccc1)c1ccc2c(C(F)(F)F)cc(C(F)(F)F)nc2n1 (stereo not given) do in these assays?
Lassa entry inh: 11.2µM*; CHX counter: -1.7; Shiga toxin inh: -7.7; Pf growth 96h: 11.7µM*; MARV entry inh: 7.08µM*

How did Clc1cc(Br)ccc1OCCN1CCOCC1 do in these assays?
Lassa entry inh: 0.9%; CHX counter: 30.9*; Shiga toxin inh: 48.2; Pf growth 96h: 2.7%; MARV entry inh: inconclusive; Pf growth 48h: 6.7%

Results for Cc1ccc2cc(C#N)c(NCCNC(=O)C3CC3)nc2c1C ?
Lassa entry inh: -2.3%; CHX counter: -6.0; Shiga toxin inh: -17.1; Pf growth 96h: 7.2%; MARV entry inh: inconclusive; Pf growth 48h: inconclusive

Results for O=C(NCCc1ccc2c(c1)OCCO2)c1ccc(F)cc1 ?
Lassa entry inh: -16.5%; CHX counter: 34.2*; Shiga toxin inh: 54.6; Pf growth 96h: 284.1%; MARV entry inh: inconclusive; Pf growth 48h: 23.9%

Results for Cc1cc([N+](=O)[O-])ccc1NC(=O)c1csc(C)c1C ?
Lassa entry inh: 21.8%[46.1 µM]; CHX counter: 63.4*; Shiga toxin inh: 98.6*; Pf growth 96h: -4.7%; MARV entry inh: -18.3%[46.1 µM]; Pf growth 48h: 145.0%

What do the screens show for `CCOC(=O)c1ccccc1NC(=O)C1CCN(c2ncnc3c2nc2n3CCCCC2)CC1`?
Lassa entry inh: 23.2%[46.1 µM]

Source: PubChem BioAssay (National Center for Advancing Translational Sciences (NCATS))
